# LYPLA2 counter – LYPLA2 (human) inhibition in PME1 counter-screen. recombinant LYPLA2, FP-Rh probe fluorescence polarization. inhibition, % at 5.9 µM. 320,000 tested, 0.38% active. AID 2177;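 active means inhibition above the screen-wide mean plus 3 SD, limit set per campaign, cut at about 26% in these data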;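 further: 0% = LYPLA2 with DMSO and 100% = wells lacking LYPLA2 enzyme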
# PME-1 inh – PME-1 (human) inhibition; Q9Y570; recombinant PME-1, FP-Rh probe fluorescence polarization; inhibition, % at 5.9 µM; 320,000 tested, 0.53% active;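 active means inhibition above the campaign mean of all compounds plus 3 SD, cut at about 26% in these data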;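 further: competitive labeling of PME-1 active site by serine hydrolase directed probe; 0% = PME-1 with DMSO and 100% = wells lacking PME-1 enzyme; inhibitors block probe labeling so polarization falls and inhibition rises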
# Target sequence (Q9Y570 whole entry, looked up): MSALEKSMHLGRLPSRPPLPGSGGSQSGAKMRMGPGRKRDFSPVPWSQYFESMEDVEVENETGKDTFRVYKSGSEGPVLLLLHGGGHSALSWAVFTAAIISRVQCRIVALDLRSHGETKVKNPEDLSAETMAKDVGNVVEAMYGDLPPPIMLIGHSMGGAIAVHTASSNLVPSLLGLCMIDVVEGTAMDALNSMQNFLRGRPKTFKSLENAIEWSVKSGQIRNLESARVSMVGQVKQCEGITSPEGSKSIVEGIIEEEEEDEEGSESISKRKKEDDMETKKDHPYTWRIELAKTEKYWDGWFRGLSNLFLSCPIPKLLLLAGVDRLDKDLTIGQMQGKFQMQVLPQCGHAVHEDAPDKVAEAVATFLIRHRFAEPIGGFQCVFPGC
# Fam108B counter – Fam108B inhibition, counter-screen for RBBP9 inhibitors; recombinant Fam108B, FP-Rh probe fluorescence polarization; inhibition, % at 9.51 µM; 300,000 tested, 0.33% active;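 active means inhibition above the screen mean inhibition plus 3 SD, computed separately per campaign, cut at about 18% in these data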;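 further: inhibitors lower polarization as less probe binds the enzyme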
# PP1 counter – counter-screen for PP5 inhibitors: inhibitors of human PP1-alpha | P62136 | purified PP1alpha, OMFP fluorescence | inhibition, % at 6.7 µM | 320,000 tested, 0.9% active;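 active means inhibition above the mean inhibition of all tested compounds plus 3 SD, computed separately for each screening campaign, cut at about 15% in these data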
# Target sequence (P62136 whole entry, looked up): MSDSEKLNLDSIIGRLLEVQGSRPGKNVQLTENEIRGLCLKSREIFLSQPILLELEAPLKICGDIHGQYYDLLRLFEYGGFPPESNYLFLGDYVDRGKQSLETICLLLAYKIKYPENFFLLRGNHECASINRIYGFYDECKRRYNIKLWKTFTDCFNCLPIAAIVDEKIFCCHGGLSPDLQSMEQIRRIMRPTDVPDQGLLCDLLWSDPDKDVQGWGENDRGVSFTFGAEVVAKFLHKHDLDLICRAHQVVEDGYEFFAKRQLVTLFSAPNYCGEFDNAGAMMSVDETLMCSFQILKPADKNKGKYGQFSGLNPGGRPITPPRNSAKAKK
# LYPLA1 counter – blocks human lysophospholipase 1, a PME1 counter-screen | O75608 | inhibition, % at 5.9 µM | recombinant LYPLA1, FP-Rh probe fluorescence polarization | 320,000 tested, 0.16% active;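 active means inhibition above the mean of all tested compounds plus 3 SD, set per campaign, cut at about 14% in these data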;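 further: inhibitors block serine hydrolase probe labeling of LYPLA1 so polarization falls; 0% = enzyme with DMSO and 100% = wells lacking LYPLA1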
# PP5 primary – PP5 (human) phosphatase inhibition | P53041 | purified PP5c, OMFP substrate fluorescence | inhibition, % at 6.7 µM | 320,000 tested, 0.18% active;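 active means inhibition above the campaign's mean inhibition across all tested compounds plus 3 SD, cut at about 9.5% in these data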;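 further: 0% = DMSO only and 100% = 100 µM cantharidin control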
# Fam108b confirm – confirmation of mouse Fam108b serine hydrolase inhibitors. 930 tested, 44% active. recombinant Fam108b, FP-Rh probe fluorescence polarization. inhibition, % at 9.51 µM. shares compounds with Fam108B counter;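 active means inhibition above a limit from the primary screen, the mean over all compounds plus 3 SD, cut at about 19% in these data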;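 further: 0% = median of active Fam108b wells and 100% = catalytically dead S170A mutant; inhibitors free the probe so polarization falls as inhibition rises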
# Fam108b ABPP HTS – inhibits mouse Fam108b in gel-based ABPP; shares compounds with Fam108B counter; recombinant Fam108b, fluorophosphonate probe; inhibition, % at 20 µM; 260 tested, 44% active; in the data active means inhibition above about 40%
# Active calls of the source: *; x = not tested or not shown. Sampled rows, rich in hits. Any-hit rate of the full collection: about 1.8%.
SMILES,LYPLA2 counter,PME-1 inh,Fam108B counter,PP1 counter,LYPLA1 counter,PP5 primary,Fam108b confirm,others
COc1ccc(NC(=O)COc2ccc(Br)cc2)c(OC)c1,1.9,-54.5,-0.8,0.2,-1.0,1.9,x,
CC(=O)Nc1ccc(NC(=O)c2cc([N+](=O)[O-])cc([N+](=O)[O-])c2)cc1,0.3,8.3,-0.5,1.5,2.0,2.0,x,
O=[N+]([O-])c1cc(Cl)ccc1N1CCN(c2ccccc2O)CC1,3.9,6.1,7.0,3.1,-0.5,2.7,x,
Cc1cc(C)c2c(c1)NC(C(=O)O)C1CC=CC21 (stereo unspecified),5.8,5.2,21.3*,12.9,-0.9,-5.1,14.1,
COc1cc(/C=N/NC(=O)c2cc3c(ccc4ccccc43)o2)cc(OC)c1O,2.9,34.3*,27.2*,1.2,-2.4,2.2,20.3*,
COc1ccc(Nc2nc(-c3cccs3)nc3ccccc23)cc1,-0.3,18.2,28.2*,3.0,-2.5,6.2,-10.9,
Cc1nc2ccccc2c(=O)n1/N=C/C=C/c1ccccc1,6.1,0.8,24.0*,-3.1,0.5,0.8,82.5*,
COc1cc(-c2nc(-c3ccc4c(c3)-c3ccccc3S4(=O)=O)c(-c3ccccc3)[nH]2)cc(OC)c1OC,-3.8,14.2,29.0*,1.1,-10.9,1.0,3.6,
CCN(CC)S(=O)(=O)c1cc(NC(=O)COC(=O)c2sc3ccccc3c2Cl)ccc1C,-5.3,7.7,42.6*,3.1,-3.2,3.8,58.6*,Fam108b ABPP HTS=90.0*
COc1ccc(-c2csc3nc(-c4ccccc4OC)oc(=O)c23)cc1,15.9,-9.3,27.9*,2.3,3.5,1.8,51.5*,Fam108b ABPP HTS=85.0*
FC(F)(F)c1ccccc1-n1ccnc1,4.2,-5.9,-3.0,-3.4,-1.0,3.2,x,
Oc1c(Br)cc(Br)cc1CNc1cccc2cccnc12,14.1,24.7,36.2*,7.6,-0.6,3.1,14.2,
CCc1cccc2cc3c(N)c(C(=O)Nc4ccc(S(=O)(=O)N5CCCC5)cc4)sc3nc12,14.0,38.4*,54.2*,5.8,-8.0,1.4,-16.6,
Cn1c(O)c(C=NNC(=O)c2cc3ccccc3cc2O)c2ccccc21,x,x,x,x,x,x,x,Fam108b ABPP HTS=55.0*
Cc1ccc(Cn2c(=O)c3ccccc3n3nc(C)cc23)cc1,-10.2,-3.7,-7.1,-1.7,-7.3,1.9,x,
COc1cc(/C=C2/C(=O)c3cccc([N+](=O)[O-])c3C2=O)c(Br)cc1O,4.4,31.7*,26.7*,0.6,1.2,2.9,40.1*,Fam108b ABPP HTS=45.0*
CCOC(=O)C1=C(C)N(CCCC(=O)O)C(=O)NC1c1ccc([N+](=O)[O-])cc1 (stereo unspecified),5.8,-3.8,0.1,-0.3,2.7,-0.3,x,
CC(=O)Oc1cc2c3c(c1)/C(=C1/SC(=S)NC1=O)C(=O)N3C(C)(C)C=C2C,9.2,24.8,19.2*,8.8,6.9,4.3,22.3*,
O=C(Nc1ccc(Oc2ccc(Cl)cc2)c(Cl)c1)c1cc(I)cc(I)c1O,-2.2,8.4,18.2*,-0.9,12.9,-2.0,-2.3,
COc1ccc2c(Cl)c(C(=O)N/N=C/c3c(C)[nH]c4ccccc34)sc2c1,-11.5,32.4*,32.9*,3.9,-10.6,1.0,20.9*,
N#Cc1c(-c2ccccc2)cc(-c2cccs2)nc1SCC(=O)O,2.4,-3.3,0.9,7.8,-1.3,-0.6,x,
CCN1CCN(c2ccc(NC(=O)COc3ccc([N+](=O)[O-])cc3)cc2)CC1,5.1,1.1,-3.7,-1.2,2.5,1.7,x,
Cc1nc2ccc(NC(=O)Cc3c(F)cccc3Cl)cc2s1,0.4,3.4,3.5,-0.2,-0.5,-1.5,x,
CC(Sc1nnc(NC2CCCCC2)s1)C(=O)Nc1ccc2c(c1)C(=O)c1ccccc1C2=O (stereo unspecified),-10.4,31.9*,27.4*,13.6,-6.5,4.8,4.8,
CCCCN(C)CCNC(=O)c1cc2c(-c3cccc(OC)c3)nn(C)c2s1,-7.1,-1.1,-3.1,-2.9,-4.8,-1.5,x,
SMILES,LYPLA2 counter,PME-1 inh,Fam108B counter,PP1 counter,LYPLA1 counter,PP5 primary,Fam108b confirm,others
Nc1[nH]n(-c2ccccc2)c(=O)c1N=Nc1ccc2ncsc2c1,10.6,36.0*,19.9*,-7.3,5.5,7.0,7.7,
O=c1oc(-c2ccccc2NS(=O)(=O)c2ccccc2)nc2ccccc12,-1.3,-2.7,20.9*,4.2,-3.4,2.8,18.0,
Cc1cccc2cc3c(N)c(C(=O)Nc4ccc(N5CCOCC5)cc4)sc3nc12,1.4,21.1,19.9*,-1.5,-1.4,4.9,2.3,
Cn1c(-c2ccc3c(c2)OCO3)cnc1NCc1cccc(O)c1,-1.3,-1.8,0.6,1.5,4.3,4.0,x,
CC1=NN(c2nc(-c3ccc(C#N)cc3)cs2)C(=O)C1,-0.5,0.3,5.9,0.5,-4.1,-0.8,x,
COc1ccc(NC(=O)c2ccccc2F)cc1Cl,-7.2,-1.0,-0.3,-4.5,-4.0,-0.5,x,
O=C1C=C(O)c2c(O)cccc2C1=O,12.2,7.0,5.8,1.6,0.8,0.0,x,
CC(NC(=O)c1ccccc1)C(=O)N/N=C/c1ccc(O)cc1 (stereo unspecified),-7.1,-1.0,1.2,0.0,-3.7,0.9,x,
Cc1cccc(-n2c(O)c(C=Nc3cccc(O)c3)c3ccccc3c2=O)n1,-3.1,2.0,6.8,-6.8,3.5,0.2,x,
Cc1ccc(NC(=O)c2ccc(Nc3c([N+](=O)[O-])cc([N+](=O)[O-])cc3[N+](=O)[O-])cc2)cc1,11.6,36.5*,22.5*,15.0,-1.9,4.2,13.7,
COc1ccc(-c2csc(NC(=O)Nc3ccccc3)n2)cc1,9.6,48.0*,44.6*,2.2,-7.7,-0.2,17.8,
CCOc1cc(C(=S)N2CCOCC2)cc(Br)c1OS(=O)(=O)c1ccccc1,0.8,-3.2,-1.6,2.7,-0.6,2.4,x,
Cc1cc(NC(=O)c2ccccc2C)n(-c2cccc(F)c2)n1,9.6,-0.4,-0.4,1.2,2.5,-0.9,x,
Cc1cccc2c(N=Nc3ccc(S(=O)(=O)Nc4cccc(Cl)c4)cc3[N+](=O)[O-])c(O)[nH]c12,-21.8,31.6*,36.1*,2.3,-26.1,3.2,27.7*,
COc1ccc(C2Nc3cccc4cccc(c34)N2)cc1Br,1.6,31.8*,36.6*,-3.9,-9.7,1.0,5.8,
COc1ccc(N2CCN(S(=O)(=O)c3cc4c(cc3C)NC(=O)CO4)CC2)cc1,-0.6,-4.3,0.0,0.4,1.0,-2.4,x,
COc1ccccc1CCN1CCCC(CN(C)C(=O)c2ccoc2)C1 (stereo unspecified),-7.9,-1.6,-0.8,0.0,-2.5,-1.0,x,

# Source: PubChem BioAssay (The Scripps Research Institute Molecular Screening Center)
